Values joined by “and” are separate entries in the source; they are usually repeats but may differ in a detail not shown here. Equal entries are not always repeated. Records with an inconclusive call do not appear. More than one record can exist for a structure, and the calls need not agree. Active and inactive are the calls of the source. Calls come from the whole dose curve; as a rule, active = well fitted curve in the direction sought with a large enough effect in the repeat runs; inconclusive = weak or mixed curves; inactive = no such curve, though single readings can be large; an effect the other way counts as inactive or inconclusive.
Columns and labels:
[1] = Human pregnane X receptor (PXR) small molecule agonists, qHTS cell viability counter screen (AID 1346977); note: nearly all actives have a fitted effect of over 50% in size
Procedure, shortened: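 PXR-Luc HepG2 cells in medium with 5% charcoal-stripped FBS were pre-incubated 5hr, then exposed to compounds for 24hr at 37C. Viability was read in the same wells by CellTiter-Fluor fluorescence, reagent added after 23hr with a 1hr incubation.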

[2] = Caspase-3/7 induction in HepG2 cells by small molecules, qHTS assay (AID 1346978); note: nearly all actives have a fitted effect of over 15% in size
Procedure, shortened: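 Wild-type HepG2 cells, 2,000/well, settled 5 hr at 37 C and 5% CO2, then compound-treated for 17 hr; caspase-3/7 activity read by luminescent Caspase-Glo 3/7 after 30 min at room temperature.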

[3] = Caspase-3/7 induction in CHO-K1 cells by small molecules, qHTS cell viability counter screen (AID 1346979); note: nearly all actives have a fitted effect of over 35% in size; note: potency is the fitted concentration of half-maximal effect
Procedure, shortened: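 Wild-type CHO-K1 cells were seeded at 1,500 per well, rested 5hr at 37 C, then exposed to compounds in DMSO. After 16hr, CellTiter-Fluor reagent was added and fluorescence read 1hr later as the viability measure.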

[4] = Caspase-3/7 induction in CHO-K1 cells by small molecules, qHTS assay (AID 1346980); note: nearly all actives have a fitted effect of over 15% in size
Procedure, shortened: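 Wild-type CHO-K1 cells exposed to compounds for 17hr at 37 C, 5% CO2. Caspase-3/7 activity then measured by Caspase-Glo 3/7 luminescence after 30min at room temperature.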

[5] = Caspase-3/7 induction in HepG2 cells by small molecules, qHTS cell viability counter screen (AID 1346981); note: nearly all actives have a fitted effect of over 30% in size; note: potency is the fitted concentration of half-maximal effect
Procedure, shortened: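 Wild-type HepG2 cells (2,000/well) were allowed to settle for 5 hr at 37 C, 5% CO2, then dosed with compounds in DMSO by pin transfer. After 16 hr at 37 C, CellTiter-Fluor was added and fluorescence read 1 hr later.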

[6] = target: Nuclear receptor subfamily 1 group I member 2 (Homo sapiens) (UniProt O75469); assay: Human pregnane X receptor (PXR) small molecule agonists, qHTS assay (AID 1346982); note: nearly all actives have a fitted effect of over 35% in size; note: potency is the fitted concentration of half-maximal effect
Procedure, shortened: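 PXR-Luc HepG2 cells (CYP3A4 promoter-driven luciferase) were seeded in medium with 5% charcoal-stripped FBS, left 5 hr at 37 C, then exposed to compounds in DMSO for 24 hr. Luminescence was read after ONE-Glo addition.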

[7] = target: Cytochrome P450 2D6 (Homo sapiens) (UniProt P10635); assay: Cytochrome P450 Family 2 Subfamily D Member 6 (CYP2D6) small molecule antagonists: luciferase reporter qHTS assay (AID 1671196); note: nearly all actives have a fitted effect of over 50% in size; note: potency is the fitted concentration of half-maximal effect; for activity change, negative = inhibition: series mostly up to about 120 µM
Procedure, shortened: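 CYP2D6 enzyme–substrate mix was held with compound for 10 min at room temperature, then NADPH regeneration solution was added and the reaction ran 1 h at room temperature. Luciferin product was detected by luminescence after 20 min with detection reagent.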

[8] = target: Cytochrome P450 2C19 (Homo sapiens) (UniProt P33261); assay: Cytochrome P450 Family 2 Subfamily C Member 19 (CYP2C19) small molecule antagonists: luciferase reporter qHTS assay (AID 1671197); note: nearly all actives have a fitted effect of over 65% in size; note: potency is the fitted concentration of half-maximal effect; for activity change, negative = inhibition: series mostly up to about 120 µM
Procedure, shortened: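 Compounds were tested on CYP2C19 activity via proluciferin conversion to luciferin. The 37C, 1 h reaction followed NADPH addition; detection reagent stopped it.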

[9] = target: Cytochrome P450 2C9 (Homo sapiens) (UniProt P11712); assay: Cytochrome P450 Family 2 Subfamily C Member 9 (CYP2C9) small molecule antagonists: luciferase reporter qHTS assay (AID 1671198); note: nearly all actives have a fitted effect of over 50% in size; note: potency is the fitted concentration of half-maximal effect; for activity change, negative = inhibition: series mostly up to about 120 µM
Procedure, shortened: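 P450-Glo proluciferin substrate with CYP2C9 enzyme; 10 min RT preincubation, then NADPH regeneration 1 h at 37C; luciferin detection reagent 20 min RT, luminescence in relative luminescence units.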

[10] = target: Cytochrome P450 1A2 (Homo sapiens) (UniProt P05177); assay: Cytochrome P450 Family 1 Subfamily A Member 2 (CYP1A2) small molecule antagonists: luciferase reporter qHTS assay (AID 1671199); note: nearly all actives have a fitted effect of over 50% in size; note: potency is the fitted concentration of half-maximal effect; for activity change, negative = inhibition: series mostly up to about 120 µM
Procedure, shortened: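 Human CYP1A2 activity measured with a P450-Glo proluciferin substrate; compounds in DMSO preincubated 10 min at room temperature with enzyme-substrate mix, then NADPH regeneration system added for 1 h. Luciferin detection reagent, 20 min, luminescence read.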

[11] = target: Voltage-gated inwardly rectifying potassium channel KCNH2 (Homo sapiens) (UniProt Q12809); assay: Human Ether-a-go-go-Related Gene (hERG) channel small molecule antagonists: fluorescence cell-based qHTS assay (AID 1671200)
Procedure, shortened: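 U2OS cells expressing the channel were plated at 1000 cells/well, incubated overnight at 37 C, then loaded with FluxOR II thallium-sensitive dye for 1 h at room temperature in the dark, with a further 10 min at room temperature before stimulation.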

[12] = target: Cytochrome P450 3A4 (Homo sapiens) (UniProt P08684); assay: Cytochrome P450 Family 3 Subfamily A Member 4 (CYP3A4) small molecule antagonists: luciferase reporter qHTS assay (AID 1671201); note: nearly all actives have a fitted effect of over 50% in size; note: potency is the fitted concentration of half-maximal effect; for activity change, negative = inhibition: series mostly up to about 120 µM
Procedure, shortened: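 P450-Glo CYP3A4 system with proluciferin substrate; compounds preincubated 10 min RT with enzyme-substrate mix, then NADPH regeneration added for 1 h RT. Detection reagent 20 min, luminescence read as relative luminescence units.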

[13] = target: Nuclear receptor subfamily 1 group I member 2 (Rattus norvegicus) (UniProt Q9R1A7); assay: Rat pregnane X receptor (rPXR) activation by small molecules, qHTS assay (AID 1346983); conditions: rPXR luciferase reporter cells, One-Glo luminescence, 24 h; stronger effect = higher value; note: nearly all actives have a fitted effect of over 20% in size
Procedure, shortened: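 Cell-based rPXR activation assay: rPXR cells, 2,000 per well, rested 5hr at 37 C, then exposed to compounds in DMSO for 24 hr at 37 C. Luciferase activity read by One-Glo luminescence after 30 min at room temperature.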

[14] = target: Nuclear receptor subfamily 1 group I member 2 (Homo sapiens) (UniProt O75469); assay: CYP3A4 induction through human pregnane X receptor (PXR) by small molecules, qHTS assay (AID 1346984); note: nearly all actives have a fitted effect of over 40% in size
Procedure, shortened: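 DPX-2 cells (HepG2 co-transfected with PXR and CYP3A4 promoter-luciferase) treated with compounds 24 h at 37C; luciferin-IPA CYP3A4 substrate 3uM final added for 3 h, then One-Glo; luminescence read. qHTS format.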

[15] = target: Nuclear receptor subfamily 1 group I member 2 (Homo sapiens) (UniProt O75469); assay: Human pregnane X receptor (PXR) activation by small molecules, qHTS assay (AID 1346985); note: nearly all actives have a fitted effect of over 40% in size
Procedure, shortened: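 DPX-2 cells (HepG2 co-transfected with a PXR response element and a CYP3A4-promoter luciferase construct) were seeded at 2,000 per well, rested 5 hr at 37C, then exposed to DMSO-dissolved compounds for 24 hr. Activation was read as luciferase luminescence.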
% is set by controls: 0 for no effect and ±100 for the full control effect.

Sequence of Nuclear receptor subfamily 1 group I member 2 (Homo sapiens) (O75469 whole entry, looked up): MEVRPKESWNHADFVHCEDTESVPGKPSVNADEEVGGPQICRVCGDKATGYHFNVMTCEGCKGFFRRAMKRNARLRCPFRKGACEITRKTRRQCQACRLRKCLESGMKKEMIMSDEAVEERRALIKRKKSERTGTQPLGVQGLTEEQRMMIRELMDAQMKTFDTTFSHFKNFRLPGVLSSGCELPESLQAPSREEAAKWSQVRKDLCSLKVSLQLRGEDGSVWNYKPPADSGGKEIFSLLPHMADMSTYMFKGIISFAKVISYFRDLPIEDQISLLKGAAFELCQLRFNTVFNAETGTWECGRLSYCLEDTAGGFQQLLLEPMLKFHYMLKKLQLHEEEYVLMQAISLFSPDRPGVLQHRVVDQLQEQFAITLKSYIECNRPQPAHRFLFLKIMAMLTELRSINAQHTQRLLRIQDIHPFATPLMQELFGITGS
Sequence of Cytochrome P450 2D6 (Homo sapiens) (P10635 whole entry, looked up): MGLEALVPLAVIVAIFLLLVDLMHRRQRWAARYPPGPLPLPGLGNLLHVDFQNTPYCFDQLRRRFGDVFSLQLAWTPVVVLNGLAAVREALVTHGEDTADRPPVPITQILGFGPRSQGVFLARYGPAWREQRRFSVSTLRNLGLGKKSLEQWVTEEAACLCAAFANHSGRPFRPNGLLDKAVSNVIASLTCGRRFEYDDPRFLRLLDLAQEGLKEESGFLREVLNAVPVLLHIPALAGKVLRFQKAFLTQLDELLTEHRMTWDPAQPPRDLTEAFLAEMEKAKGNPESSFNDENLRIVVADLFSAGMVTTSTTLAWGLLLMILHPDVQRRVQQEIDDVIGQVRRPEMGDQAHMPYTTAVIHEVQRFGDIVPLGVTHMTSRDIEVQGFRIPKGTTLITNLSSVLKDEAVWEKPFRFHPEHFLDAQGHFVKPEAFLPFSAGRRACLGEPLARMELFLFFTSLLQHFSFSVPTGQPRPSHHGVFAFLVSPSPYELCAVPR
Sequence of Cytochrome P450 2C19 (Homo sapiens) (P33261 whole entry, looked up): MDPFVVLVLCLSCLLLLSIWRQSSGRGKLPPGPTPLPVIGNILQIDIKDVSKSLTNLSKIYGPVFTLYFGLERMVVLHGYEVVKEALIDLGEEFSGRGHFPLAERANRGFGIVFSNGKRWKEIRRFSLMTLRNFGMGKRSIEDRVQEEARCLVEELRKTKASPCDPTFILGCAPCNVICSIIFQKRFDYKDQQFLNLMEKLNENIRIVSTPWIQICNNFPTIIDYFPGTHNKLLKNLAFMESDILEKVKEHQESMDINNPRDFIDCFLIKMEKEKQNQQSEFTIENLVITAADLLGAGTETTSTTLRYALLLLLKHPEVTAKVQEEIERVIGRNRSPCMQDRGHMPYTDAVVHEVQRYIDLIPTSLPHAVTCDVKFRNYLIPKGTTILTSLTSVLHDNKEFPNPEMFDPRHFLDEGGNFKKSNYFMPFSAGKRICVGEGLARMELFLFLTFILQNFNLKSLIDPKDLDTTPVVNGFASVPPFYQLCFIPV
Sequence of Voltage-gated inwardly rectifying potassium channel KCNH2 (Homo sapiens) (Q12809 whole entry, looked up): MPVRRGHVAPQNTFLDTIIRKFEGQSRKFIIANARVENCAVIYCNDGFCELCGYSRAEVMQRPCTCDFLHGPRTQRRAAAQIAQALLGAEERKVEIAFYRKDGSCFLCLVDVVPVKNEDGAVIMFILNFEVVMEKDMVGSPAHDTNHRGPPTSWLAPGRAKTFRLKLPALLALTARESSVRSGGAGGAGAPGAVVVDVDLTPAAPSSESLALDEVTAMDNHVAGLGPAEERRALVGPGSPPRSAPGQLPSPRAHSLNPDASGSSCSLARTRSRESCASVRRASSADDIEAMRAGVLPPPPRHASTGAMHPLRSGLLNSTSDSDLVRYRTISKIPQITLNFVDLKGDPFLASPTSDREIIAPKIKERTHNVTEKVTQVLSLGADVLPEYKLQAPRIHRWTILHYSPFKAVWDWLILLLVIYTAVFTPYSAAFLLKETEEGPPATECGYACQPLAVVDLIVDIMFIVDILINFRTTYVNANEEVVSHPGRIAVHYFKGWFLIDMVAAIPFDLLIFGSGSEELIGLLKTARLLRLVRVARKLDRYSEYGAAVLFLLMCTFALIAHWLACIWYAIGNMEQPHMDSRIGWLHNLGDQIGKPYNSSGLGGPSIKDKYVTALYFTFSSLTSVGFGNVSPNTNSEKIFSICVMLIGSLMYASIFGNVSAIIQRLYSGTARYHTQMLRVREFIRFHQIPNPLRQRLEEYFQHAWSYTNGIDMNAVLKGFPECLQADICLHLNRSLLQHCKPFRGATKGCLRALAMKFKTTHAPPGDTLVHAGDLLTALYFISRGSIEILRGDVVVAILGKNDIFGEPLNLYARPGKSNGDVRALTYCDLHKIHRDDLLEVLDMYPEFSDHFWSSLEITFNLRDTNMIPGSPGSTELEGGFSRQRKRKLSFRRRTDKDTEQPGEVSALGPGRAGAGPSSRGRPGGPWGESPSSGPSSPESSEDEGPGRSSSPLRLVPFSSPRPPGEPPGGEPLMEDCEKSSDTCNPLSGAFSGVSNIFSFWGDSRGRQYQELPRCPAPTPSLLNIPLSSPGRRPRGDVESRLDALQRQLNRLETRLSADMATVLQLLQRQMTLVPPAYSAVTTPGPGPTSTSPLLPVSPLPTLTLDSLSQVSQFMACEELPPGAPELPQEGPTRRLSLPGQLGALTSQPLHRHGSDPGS
Sequence of Cytochrome P450 3A4 (Homo sapiens) (P08684 whole entry, looked up): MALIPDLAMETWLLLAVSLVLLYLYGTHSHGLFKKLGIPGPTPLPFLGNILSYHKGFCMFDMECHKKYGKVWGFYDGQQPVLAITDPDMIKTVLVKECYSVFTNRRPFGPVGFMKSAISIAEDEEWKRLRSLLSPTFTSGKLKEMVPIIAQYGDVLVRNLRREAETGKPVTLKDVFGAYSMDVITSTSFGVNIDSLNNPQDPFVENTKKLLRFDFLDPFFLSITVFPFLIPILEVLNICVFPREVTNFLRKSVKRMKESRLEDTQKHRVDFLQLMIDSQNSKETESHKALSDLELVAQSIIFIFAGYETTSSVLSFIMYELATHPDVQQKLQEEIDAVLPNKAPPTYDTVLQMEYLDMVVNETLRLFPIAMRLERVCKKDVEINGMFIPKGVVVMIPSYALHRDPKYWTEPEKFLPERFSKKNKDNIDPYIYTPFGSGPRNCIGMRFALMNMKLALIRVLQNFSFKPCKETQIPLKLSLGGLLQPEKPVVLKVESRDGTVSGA
Sequence of Cytochrome P450 2C9 (Homo sapiens) (P11712 whole entry, looked up): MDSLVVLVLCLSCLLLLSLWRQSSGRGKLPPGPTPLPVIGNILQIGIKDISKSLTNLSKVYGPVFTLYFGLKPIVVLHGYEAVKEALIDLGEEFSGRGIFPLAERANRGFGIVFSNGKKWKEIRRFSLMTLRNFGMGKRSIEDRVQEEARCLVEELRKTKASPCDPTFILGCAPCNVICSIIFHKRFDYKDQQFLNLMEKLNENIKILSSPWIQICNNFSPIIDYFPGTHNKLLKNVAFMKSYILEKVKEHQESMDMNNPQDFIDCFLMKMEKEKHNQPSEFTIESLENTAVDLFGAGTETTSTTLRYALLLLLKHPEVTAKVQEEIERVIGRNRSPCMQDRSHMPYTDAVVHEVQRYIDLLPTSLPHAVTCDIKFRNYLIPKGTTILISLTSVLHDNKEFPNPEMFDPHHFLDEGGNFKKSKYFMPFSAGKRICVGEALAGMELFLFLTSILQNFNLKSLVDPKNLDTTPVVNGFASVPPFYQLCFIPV
Sequence of Nuclear receptor subfamily 1 group I member 2 (Rattus norvegicus) (Q9R1A7 whole entry, looked up): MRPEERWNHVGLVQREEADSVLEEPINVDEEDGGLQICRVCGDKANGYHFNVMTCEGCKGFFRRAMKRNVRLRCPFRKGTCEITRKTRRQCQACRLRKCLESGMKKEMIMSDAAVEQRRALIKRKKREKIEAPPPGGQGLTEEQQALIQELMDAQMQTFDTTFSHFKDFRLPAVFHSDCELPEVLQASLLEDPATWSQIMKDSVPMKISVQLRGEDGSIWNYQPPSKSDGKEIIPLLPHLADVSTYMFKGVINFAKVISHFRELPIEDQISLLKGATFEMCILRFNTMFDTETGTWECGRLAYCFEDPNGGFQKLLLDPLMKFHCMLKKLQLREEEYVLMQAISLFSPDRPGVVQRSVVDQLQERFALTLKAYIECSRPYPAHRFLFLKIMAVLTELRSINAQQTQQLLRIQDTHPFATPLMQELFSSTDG
Sequence of Cytochrome P450 1A2 (Homo sapiens) (P05177 whole entry, looked up): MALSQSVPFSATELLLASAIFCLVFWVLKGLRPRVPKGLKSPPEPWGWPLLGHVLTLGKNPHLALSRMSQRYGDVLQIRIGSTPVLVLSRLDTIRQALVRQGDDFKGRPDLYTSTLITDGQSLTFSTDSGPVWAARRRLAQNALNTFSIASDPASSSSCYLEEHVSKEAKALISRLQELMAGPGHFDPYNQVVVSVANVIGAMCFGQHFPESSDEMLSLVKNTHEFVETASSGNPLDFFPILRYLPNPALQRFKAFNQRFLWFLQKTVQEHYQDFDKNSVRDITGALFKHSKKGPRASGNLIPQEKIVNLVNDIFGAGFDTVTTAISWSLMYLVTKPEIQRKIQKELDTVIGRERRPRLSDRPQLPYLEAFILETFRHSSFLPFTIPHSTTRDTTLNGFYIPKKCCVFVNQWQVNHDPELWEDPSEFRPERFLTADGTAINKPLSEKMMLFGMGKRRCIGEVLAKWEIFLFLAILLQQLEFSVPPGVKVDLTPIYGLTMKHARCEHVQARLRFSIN

C=CC(=O)NCOCCCC
inactive: Potency [1] | Potency [2] | Potency [3] | Potency [4] | Potency [5] | Potency [6] | Potency [9] | Potency [10] | Potency [11] | Potency [12]
16.4 µM (active) and inactive: Potency [7]
active: Potency [8] 46.2 µM

CCCCCCCCCCCC(=O)N(C)CC(=O)O
active: Potency [6] 59.2 µM
inactive: Potency [1] | Potency [2] | Potency [3] | Potency [4] | Potency [5] | activation [6] -3.89% [at 8.39 µM] | activity change, negative = inhibition [7] -25.2% [at 10.5 µM] | activity change, negative = inhibition [8] 17.6% [at 10.5 µM] | Potency [10] | Potency [11] | Potency [12]

OCc1ccc(Cl)cc1Cl
inactive: Potency [1] | Potency [2] | Potency [3] | Potency [4] | Potency [5] | Potency [6] | max activation [13] -2.12% | Potency [14] | outcome [15] | Potency [7] | Potency [8] | Potency [9] | Potency [11] | Potency [12]
active: Potency [10] 39.9 µM

O=c1c(O)c(-c2ccc(O)c(O)c2)oc2cc(O)cc(O)c12
active: Potency [3] 54.5 µM | Potency [5] 48.6 µM and 54.5 µM | Potency [6] 48.6 µM and 69.1 µM
63.4 µM (active) and inactive: Potency [7]
inactive: Potency [1] | Potency [2] | Potency [4] | max activation [13] -3.01% | Potency [14] | outcome [15] | Potency [8] | Potency [11]

CCOC(=O)CC(=O)OCC
inactive: Potency [1] | Potency [2] | Potency [3] | Potency [4] | Potency [5] | Potency [6] | Potency [7] | Potency [8] | Potency [9] | Potency [10] | Potency [11] | Potency [12]

COc1ccc(N)c(OC)c1
active: Potency [7] 1.53 µM and 17.8 µM | Potency [8] 15.3 µM and 35.6 µM | Potency [9] 15.3 µM and 35.6 µM | Potency [10] 39.9 µM | Potency [12] 3.84 µM and 11.3 µM
inactive: Potency [1] | Potency [2] | Potency [3] | Potency [4] | Potency [5] | Potency [6] | Potency [11]

C1CCCNCC1
inactive: Potency [1] | Potency [2] | Potency [3] | Potency [4] | Potency [5] | Potency [6] | Potency [7] | Potency [8] | Potency [9] | Potency [10] | Potency [11] | Potency [12]

CCOC(=O)c1ccc(O)cc1
inactive: Potency [1] | Potency [2] | Potency [3] | Potency [4] | Potency [5] | Potency [6] | max activation [13] -2.61% | outcome [15]

OCC(O)CS (stereo not given)
inactive: Potency [1] | Potency [2] | Potency [3] | Potency [4] | Potency [5] | Potency [6] | max activation [13] -1.93% | Potency [14] | outcome [15] | Potency [7] | Potency [8] | Potency [9] | Potency [10] | Potency [11] | Potency [12]

Source: PubChem BioAssay (Tox21)
